Results taken from PubChem BioAssay (NCI).
Compounds without any hit were thinned out: in the full panel of roughly 83,000, 20% have a hit.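 Compound tested at a single concentration for 48 hours in 96-well plates; a percent growth value below 10 was scored as active.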 Unmarked numbers belong to inactive results. Active and inactive are the calls of the source.

Tests used:
Assay in all cases: NCI-60 one-dose screen, 48 h (100 = growth as untreated, 0 = no growth, -100 = all killed)
Settings in all cases: 10 µM unless noted
[1] = system: HCT-15 colon
[2] = system: HT29 colon
[3] = system: SNB-75 CNS
[4] = system: SNB-19 CNS
[5] = system: U251 CNS
[6] = system: PC-3 prostate
[7] = system: UACC-62 melanoma
[8] = system: SK-MEL-28 melanoma
[9] = system: SK-MEL-2 melanoma
[10] = system: SN12C renal
[11] = system: UO-31 renal
[12] = system: TK-10 renal
[13] = system: ACHN renal
[14] = system: CAKI-1 renal
[15] = system: A498 renal
[16] = system: CCRF-CEM leukemia
[17] = system: MOLT-4 leukemia
[18] = system: SK-MEL-5 melanoma
[19] = system: LOX IMVI melanoma
[20] = system: EKVX NSCLC

SMILES | growth [1] | growth [2] | growth [3] | growth [4] | growth [5] [%] | growth [6] | growth [7] | growth [8] | growth [9] | growth [10] | growth [11] | growth [12] | growth [13] | growth [14] [%] | growth [15] | growth [16] | growth [17] | growth [18] | growth [19] | growth [20]
COc1cc(C2CC(=O)Nc3c2cnn3Cc2ccco2)cc2c1OCCO2 (stereo not drawn) | 64.9% | 88.8% | 77.5% | 97.9% | 84.6 | 97.6% | 75.8% | 75.7% | 86.8% | 91.3% | 97% | 102% | 93.1% | 96.9 | 64.3% | 111% | 65.6% |  |  | 
COc1cc2cc(COc3nccc(-c4ccc(Cl)cc4)n3)c(=O)[nH]c2cc1OC | 63.6% | -7.34% (active) | 91.6% | 77.1% |  | 71.4% | 92.3% | 40.3% | 96.7% | 69.3% | 67.2% | 100% | 102% | 86.5 | 76.6% | -20.5% (active) | 42.1% | 77.2% | 54.7% | 91%
CN1C2CCC1/C(=C\c1ccc(Cl)cc1)C1=C2[C@@H](c2ccc(Cl)cc2)C(C#N)=C(N)O1 (stereo partly drawn) | 71.9% | 65.2% | 92.4% | 99.8% |  | 82.4% | 75.7% | 80% | 84.6% | 94% | 65.6% | 97% | 93.9% | 76 | 80% | 77.2% | 57.6% | 88.9% | 91.7% | 75.7%
CC(=O)/C(=C/c1cccc(Cl)c1)C(=O)c1ccccc1 | 70% | 67.7% | 84.7% | 94.3% |  | 63.1% | 83.3% | 90.9% | 94.9% | 100% | 72.1% | 96.6% | 88.6% | 95.3 | 119% | 40.2% |  | 89.9% | 6.93% (active) | 98.6%
Nc1nc(-c2ccc(F)cc2)cc(-c2cnn(-c3ccccc3)n2)n1 | 95.4% | 93.5% | 100% | 104% |  | 114% | 91.1% | 107% | 96% | 111% | 86.8% | 121% | 100% | 86.2 | 85.9% | 103% | 104% | 104% | 97.2% | 99.7%
COc1ccc(C(=O)c2sc3nc4c(c(C(F)(F)F)c3c2N)CN(C(C)=O)CC4)cc1OC | 84.7% | 95% | 74.6% | 95.8% | 78.3 |  | 83.6% | 93.4% |  | 93.7% | 46.3% | 86% | 79.1% | 80 | 58.1% | 82.6% | 79.2% | 77.6% | 78.4% | 
COc1cc2nc3cc([N+](=O)[O-])ccc3c(NCCCNCC(C)(C)O)c2cc1OC | 21.9% | -52.4% (active) | -96% (active) | -26.1% (active) |  | -61.8% (active) | -76.1% (active) | -64% (active) | -47.5% (active) | -34.8% (active) | 1.88% (active) | -31.7% (active) | 1.58% (active) | 18.4 | -82.2% (active) | 1.71% (active) | 10.5% | -94.5% (active) | -58.4% (active) | -19.6% (active)
NC(CC(=O)O)C(=O)OCc1ccccc1 (stereo not drawn) | 95.1% | 115% | 65.5% | 101% |  | 103% | 94.5% | 99.1% | 94.8% | 105% | 71.8% | 122% | 97.1% | 79.9 | 85.4% | 108% | 103% | 97.8% | 107% | 
CCc1ccccc1NC(=O)c1sc2nc3c(cc2c1N)C(=O)CCC3 | 31.2% | 8.59% (active) | -15.4% (active) | 68.9% |  | 18% | 34.3% | 43.7% | 19.9% | 45.4% | 44.5% | 54.7% | 58.4% | 29.9 | -9.7% (active) | 13.6% | 24.4% | 30.7% | 42.6% | 
CCOC(=O)c1c2c(n3ccc(NC(=O)CCN(CC)CC)cc13)C(=O)c1ncccc1C2=O | 50.3% | 38.4% | 33% | 53.3% |  | 61.1% | 50.8% | 88.8% | 29.3% |  | 28.8% | 36.5% | 16.1% | 23 | 46.9% | 52.9% | 29.3% | 45.1% | 10.3% | 71.3%
COCCOc1ccc(-c2nc3ccc(-c4nc5ccc(N6CCN(C)CC6)cc5[nH]4)cc3[nH]2)cc1 | 85.9% | 4.98% (active) | -21.2% (active) | 7.61% (active) |  | 22.5% | -39.9% (active) | -39.2% (active) | -76.2% (active) | 18.8% | 79.2% | 66.4% | 80.8% | 68.6 | -37.8% (active) | -2.49% (active) | 0.928% (active) | 11.2% | -72.5% (active) | 67.9%
CCOC(=O)C(CC)n1c(=O)c2cc(OC)c(OC)cc2c2cnc3[nH]ccc3c21 (stereo not drawn) | 75% | 76.9% | 45.3% | 90.8% |  | 57.1% | 63.2% | 90.7% | 103% | 64.9% | 37% | 74.2% | 61.8% | 59 | -9.97% (active) | 81.1% | 53.6% | 80.9% | 44.8% | 76.4%
COc1cc(OC)c(/C=C/S(=O)(=O)Cc2cnc(OC)c(N)c2)c(OC)c1 | 9.83% (active) | 0.841% (active) | 42.1% | 31.3% |  | 27.8% | 40.1% | 56.2% | 24.2% | 23.7% | 25.5% | 27.9% | 25.7% | 34 | -1.94% (active) | 15.8% | 1.79% (active) | -24.8% (active) | 8.96% (active) | 37.9%
O=C1c2cccnc2C(=O)c2c1c(C(=O)OCCN1CCOCC1)c1ccccn21 | -65.6% (active) | -35.4% (active) | -13.9% (active) | 3.55% (active) |  | 15.3% | -52.7% (active) | -3.26% (active) | 7.23% (active) | -30.4% (active) | -26.7% (active) | -6.05% (active) | 7.94% (active) | 14.4 | -30.4% (active) | 8.9% (active) | -16.2% (active) | -90.5% (active) | -46% (active) | 13.1%
O=C1C(=O)N(CCCCn2cc(CO)nn2)c2ccccc21 | 102% | 103% | 72.3% | 99.5% |  | 98.3% | 99.3% | 109% | 98.8% |  | 87.7% | 102% | 101% | 87.8 | 99.4% | 104% | 95.7% | 101% | 92.1% | 92.4%
COc1ccc(-n2c(C)nc3c(c(C)nn3-c3ccccc3)c2=O)cc1 | 7.97% (active) | -15.6% (active) | 26.7% | 60.7% |  | 26.7% | 51.6% | 67.4% | 36.4% | 42% | 44.3% | 55.4% | 29.2% | 34.4 |  | 8.6% (active) | 12.2% | -17.1% (active) | 16.6% | 32%
CS(CCCCN=C=S)=NC(=O)c1c(F)c(F)c(F)c(F)c1F (stereo not drawn) | 37.3% | 57.6% | 74.3% | 91.9% |  | 95.8% | 51.9% | 85.9% | 94.2% | 61.1% | 59.6% | 66.6% | 52.4% | 71.3 | 112% | 36.8% | 66.2% | 96.1% | 28.3% | 97.8%
